# D2 ag-1 – Beta-Arrestin HTS for Positive Allosteric Modulators of the Human D2 Dopamine Receptor: Agonists | AID 624465, 2012 | hit rate 0.084% among 360,000 | DiscoveRx PathHunter D2 beta-arrestin, luminescence, 90 min; 100% = 57 uM dopamine signal | activation, % (test concentration not listed); in the data active = activation above about 40%
# Target sequence (P14416 whole entry, looked up): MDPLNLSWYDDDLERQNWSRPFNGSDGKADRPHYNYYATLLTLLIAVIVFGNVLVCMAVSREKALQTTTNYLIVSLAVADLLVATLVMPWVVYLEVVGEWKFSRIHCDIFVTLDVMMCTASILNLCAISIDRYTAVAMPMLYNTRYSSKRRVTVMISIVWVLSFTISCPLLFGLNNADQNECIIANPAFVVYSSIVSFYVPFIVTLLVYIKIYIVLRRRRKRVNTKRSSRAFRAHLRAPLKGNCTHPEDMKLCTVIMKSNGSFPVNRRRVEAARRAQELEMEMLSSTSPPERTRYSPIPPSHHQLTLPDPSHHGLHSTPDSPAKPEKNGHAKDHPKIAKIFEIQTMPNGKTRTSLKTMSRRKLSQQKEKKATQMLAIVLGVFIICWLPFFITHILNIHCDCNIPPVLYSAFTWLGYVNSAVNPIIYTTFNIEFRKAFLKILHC
#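 DiscoveRx PathHunter D2 beta-arrestin cells (2,100/well) attached overnight, then compound-stimulated 90 min at 37 C in HBSS/10 mM HEPES/0.1% Tween-20 buffer; beta-galactosidase complementation read by luminescence after 1 h at ambient temperature. Dopamine 57 uM final (EC100) as control.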
# D2 antag – HTS Assay for Allosteric Antagonists of the Human D2 Dopamine Receptor: Primary Screen for Antagonists | D(2) dopamine receptor (Homo sapiens), P14416 | inhibition, % at 10 µM | hit rate 2% among 340,000 | AID 485344, 2010 | HEK293 TREx D2 cells, calcium flux, dopamine EC80; in the data active = inhibition above about 30%; inactive = below that, where a call was filed; also: 0% is about no effect
#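 Calcium mobilization kinetics were recorded at 1 s intervals in tetracycline-induced HEK293 T-REx D2 cells, first for 180 s after compound addition and then 180 s after EC80 dopamine.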
# D2 ag-2 – HTS Assay for Allosteric Agonists of the Human D2 Dopamine Receptor: Primary Screen for Agonists. D(2) dopamine receptor (Homo sapiens), P14416. hit rate 0.53% among 340,000. activation, % at 2 µM. HEK293 T-REx D2 cells, calcium flux agonist mode;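 active = activation over 3 SD above normal in the single-dose calcium agonist read, cut at about 30% in these data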; also: 0% is about no effect
#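 Tetracycline-induced HEK293 Trex cells with D2 receptor force-coupled to calcium signaling, plated overnight at 30 C and loaded with no-wash calcium dye. Calcium flux read kinetically for 180 s after compound addition; responses flag agonists.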
# D2 PAM-1 – Beta-Arrestin HTS for Positive Allosteric Modulators of the Human D2 Dopamine Receptor: Potentiators; potentiation, % (concentration not given with the values); D(2) dopamine receptor (Homo sapiens), P14416; AID 624464, 2012; hit rate 0.23% among 360,000; DiscoveRx D2 beta-arrestin cells, luminescence, 90 min; 100% = 57 uM dopamine signal; in the data active = potentiation above about 50%
#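 PathHunter beta-arrestin assay in DiscoveRx D2 cells. Compounds were added with an EC20 of dopamine (50 nM final) for 90 min at 37 deg C. Luminescence was read 1 h after detection reagent, with 57 uM dopamine as the EC100 control.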
# D2 PAM-2 – HTS Assay for Positive Allosteric Modulators of the Human D2 Dopamine Receptor: Primary Screen for Potentiators. HEK293 T-REx D2, calcium flux, EC20 dopamine potentiation. potentiation, % at 10 µM. hit rate 0.34% among 340,000. AID 485347, 2010;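 active = potentiation over 3 SD above the plate norm, cut at about 30% in these data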; also: 0% is about no effect
#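 Tetracycline-induced HEK293 T-REx cells force-coupled to calcium signalling expressed D2; compounds were pin-added after a 10 s baseline, read kinetically 180 s, then an EC20 dopamine challenge followed with a further 180 s calcium read.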
# B2AR arrestin – qHTS assay of beta-arrestin-biased ligands of beta2-adrenergic receptor; Beta-2 adrenergic receptor (Homo sapiens), P07550; beta-arrestin recruitment to beta2AR, cell-based reporter; Potency, µM (top dose mostly 46.1 µM), for the others: at the top dose activation, actives largely listed as activators; hit rate 0.02% among 330,000; AID 492947, 2010; active = well fitted activation curve with a large enough effect;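 also: potency is read from the fitted curve at half-maximal effect; 0% = DMSO controls and full agonism = EC100 isoproterenol or metaproterenol; nearly all actives have a fitted effect of over 65% in size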
# Active calls of the source: *; . = no result shown. Only some compounds are listed: those with a hit (about 2.4% of all), similar ones and a draw of the others.
SMILES,D2 ag-1,D2 antag,D2 ag-2,D2 PAM-1,D2 PAM-2,B2AR arrestin
CN1C(=O)c2ccc(N3CCCC3)cc2C1=O,1,17,12,2,-7,0%
CCN(CC(=O)Nc1cc(Cl)ccc1C)C(=O)CCOc1ccccc1C,-3,31*,0,-36,-14,0%
CCOc1ccc2nc(N3CCCC(C(=O)NCCCN4C(C)CCCC4C)C3)sc2c1 (stereo not drawn),-2,3,0,-16,2,0%
O=C(CN1CCN(S(=O)(=O)c2ccc(Cl)cc2)CC1)Nc1ccc(F)cc1F,-1,39*,1,1,-7,0%
COc1ccc(S(=O)(=O)N2CCC(C(=O)NCc3ccc(C)cc3)CC2)cc1,-4,34*,0,-8,-1,0%
CCOC(=O)C1CCN(Cc2ccc3ccccc3c2)CC1,0,9,13,-3,-16,0%
CC(C)Cc1nnc(NC(=O)c2cc(-c3ccccc3)nc3ccccc23)s1,-2,7,1,-5,30*,0%
Cc1ccc(O)c(C(=O)c2cnc3c(c2)c(C)nn3C)c1,-1,1,0,-5,-11,1%
CN(CCOc1ccccc1)CC(=O)Nc1ccc(Br)cc1F,0,53*,1,-8,0,0%
O=C(O)c1cc2n(n1)C(C(F)(F)F)CC(c1ccccc1)N2 (stereo not drawn),-2,-8,-1,-13,12,0%
O=C(O)C1CC=CCC1C(=O)NCCCCc1ccccc1 (stereo not drawn),1,34*,0,-1,0,0%
Nc1cc(=O)[nH]c(SCC(=O)Nc2ccc(S(=O)(=O)N3CCOCC3)cc2)n1,-3,6,0,-3,-5,0%
O=C(CCN1CCOCC1)N/N=C/c1cc(Br)cc(Br)c1O,-9,36*,1,-33,-9,0%
O=S1(=O)CCOC[C@H](CC2CCCCC2)N1Cc1cccc(Cl)c1,-1,-15,0,-5,9,-1%
O=C(c1ccc(S(=O)(=O)N2CCCC2)cc1)N1CCCC(C(F)(F)F)C1 (stereo not drawn),2,3,0,-12,-15,0%
COc1ccc(COc2ccsc2C(=O)Nc2ccc(Cl)cc2)cc1,-1,40*,1,-10,16,0%
COc1ccccc1NC(=O)C(C)OC(=O)C1CC(=O)N(c2ccc3c(c2)OCCO3)C1 (stereo not drawn),-3,15,-1,63*,-5,-1%
COc1ccc(NC(=O)CN(C)CC(=O)Nc2sc3c(c2C#N)CCC3)cc1,7,32*,0,0,4,0%
Cc1nc(SCC(=O)Nc2ccccc2Cl)oc1C,-1,31*,0,4,0,5%
Cn1c(=O)c2[nH]c(N3CCCCC3)nc2n(C)c1=O,-1,-7,0,7,4,0%
CCC(=O)NNc1nc2c(F)cc(F)cc2s1,1,40*,1,1,5,0%
COc1ccc(C2=NN(C(C)=O)C(c3cn(-c4ccccc4)nc3-c3cccs3)C2)cc1 (stereo not drawn),.,.,0,.,25,.
OCCC1CN(Cc2ccc(F)cc2)CCN1CCc1ccccc1 (stereo not drawn),-2,43*,-3,-2,-2,0%

# From PubChem
